Source: PubChem BioAssay AID1851 (National Center for Advancing Translational Sciences (NCATS), 2009)
Several values for one entry are separate records, joined by “and”; a condition that tells them apart may be missing. Equal entries are not always repeated. Hit rate of the full screen: of about 16,000 compounds, about 5,700 (36%) were called active. Another 24% or so got no clear call; they are omitted. This is one part of the list. Values without a mark were called inactive. Calls come from the whole dose curve; as a rule, active = well fitted curve in the direction sought with a large enough effect; inconclusive = small, poorly fitted or top-dose-only effect, or effect the other way; inactive = no such curve, though single readings can be large or run the other way. Peptide text beside a SMILES is read from it. * marks the point of attachment. Cbz = O=C(OCc1ccccc1)*

target: Cytochrome P450 1A2 (Homo sapiens) (UniProt P05177); test: Cytochrome panel assay with activity outcomes; details: recombinant CYP, pro-luciferin dealkylation, luminescence, p450-cyp1a2; series mostly up to 57.1 µM
% is set by controls: 0 for no effect and ±100 for the full control effect.

Sequence of Cytochrome P450 1A2 (Homo sapiens) (P05177 whole entry, looked up): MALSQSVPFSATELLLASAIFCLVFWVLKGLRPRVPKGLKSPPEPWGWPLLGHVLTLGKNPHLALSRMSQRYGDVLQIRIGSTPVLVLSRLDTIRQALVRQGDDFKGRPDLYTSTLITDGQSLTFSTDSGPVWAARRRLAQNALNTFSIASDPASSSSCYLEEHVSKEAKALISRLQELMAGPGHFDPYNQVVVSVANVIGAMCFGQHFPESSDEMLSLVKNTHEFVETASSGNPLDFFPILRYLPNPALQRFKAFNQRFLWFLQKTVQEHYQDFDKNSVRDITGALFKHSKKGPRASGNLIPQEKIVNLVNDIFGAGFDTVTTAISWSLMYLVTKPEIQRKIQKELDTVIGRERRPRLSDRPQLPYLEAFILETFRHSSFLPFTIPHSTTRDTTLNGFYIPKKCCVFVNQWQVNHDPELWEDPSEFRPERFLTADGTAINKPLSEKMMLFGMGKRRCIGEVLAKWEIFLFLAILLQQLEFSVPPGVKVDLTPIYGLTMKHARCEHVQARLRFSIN

With `CC[C@H](C)C(=O)O[C@@H]1C[C@H](C)C=C2C=C[C@H](C)[C@@H](CC[C@H]3C[C@@H](O)CC(=O)O3)[C@H]21` as the compound, how does the AC50 read?
The AC50 was “inactive”.

`CS(=O)(=O)Nc1ccc(C(=O)N2CCN(c3ccccc3)CC2)cc1` was tested. Which AC50 did it give?
Its AC50 is “inactive”.

How did the AC50 turn out when `Cc1noc(C)c1-c1cc(NCc2cccs2)ncn1` was run?
The AC50 was 0.794 µM (active).

Which AC50 does the source give for `O=C(c1csnn1)N1CCC2(CC1)CCN(C(c1ccccc1)c1ccccc1)CC2` here?
Its AC50 is “inactive”.

For `Cn1ccc2cc3c(cc21)CCN3C(=O)Nc1cccnc1`, which AC50 is on record?
Its AC50 is 25.1 nM (active) and 3.98 nM (active).

`C=CCCCCCCCCC(=O)Nc1c[nH]c(=O)[nH]c1=O` was tested. Which AC50 did it give?
The AC50 was “inactive”.

For `COC(=O)CCC(NC(=O)OCc1ccccc1)C(=O)NC(CC(C)C)C(=O)OC` (centres undefined) (Cbz-Glu(OMe)-Leu-OMe; configuration not given here), which AC50 is on record?
Its AC50 is “inactive”.

`Cc1ccc(-n2c(C)cc(C(=O)CSc3n[nH]c(N)n3)c2C)cc1` was tested. Which AC50 did it give?
The AC50 was “inactive”.

With `CCOC(=O)C1=C(c2ccccc2)N=c2s/c(=C\c3ccc(O)cc3)c(=O)n2C1c1cccs1` (centres undefined) as the compound, how does the AC50 read?
Its AC50 is “inactive”.

How did the activity, negative = inhibition turn out when `C[C@]1(OC(=O)/C=C\c2ccccc2)C[C@@H](O)[C@@]2(O)C=CO[C@@H](O[C@H]3O[C@@H](CO)[C@@H](O)[C@@H](O)[C@@H]3O)[C@H]21` was run?
The activity, negative = inhibition was -7.84% [at 25.6 µM].

`CC(=O)N1CCC[C@@]2(CCN(c3ccncc3)C2)C1` was tested. Which AC50 did it give?
The AC50 was “inactive”.

Which AC50 does the source give for `O=C(CSc1nnc(Cn2nnc3ccccc32)o1)Nc1cccc(Cl)c1` here?
Its AC50 is 12.6 µM (active).

Which AC50 does the source give for `CCSc1nnc(-c2ccccc2NC(C)=O)c(=O)[nH]1` here?
The AC50 was “inactive”.

With `NCCn1c(=O)c(CCc2ccccc2)nc2cncnc21` as the compound, how does the AC50 read?
Its AC50 is 12.6 µM (active).

Which AC50 does the source give for `COc1ccc2cc3[n+](cc2c1OC)CCc1cc2c(cc1-3)OCO2` here?
The AC50 was 5.01 µM (active).

`O=C(O)CCCC[C@H]1CCSS1` was tested. Which AC50 did it give?
Its AC50 is “inactive”.

Which AC50 does the source give for `Cc1nc(-c2cccnc2)sc1C(=O)Nc1ccc(F)cc1F` here?
The AC50 was 4.47 µM (active).

Which activity, negative = inhibition does the source give for `C=C[C@]1(C)C[C@H](OC(=O)CO)[C@]2(C)C3C(=O)CC[C@]3(CC[C@H]2C)[C@H](C)[C@H]1O` (some centres undefined) here?
The activity, negative = inhibition was -21% [at 2.29 µM].

For `CCCCC1(C)Nc2ccccc2-c2nc3ccccc3n21` (centres undefined), which AC50 is on record?
The AC50 was 14.1 µM (active).

With `COc1cccc(-c2ccc3ncnc(Nc4ccccc4)c3c2)c1` as the compound, how does the AC50 read?
Its AC50 is 1 µM (active).

`Cc1ccccc1S(=O)(=O)Oc1ccccc1C(=O)Oc1ccccc1` was tested. Which AC50 did it give?
The AC50 was 3.55 µM (active).

`COc1ccc2[nH]c3cc4c(=O)c5cc(OC)ccc5[nH]c4cc3c(=O)c2c1` was tested. Which activity, negative = inhibition did it give?
The activity, negative = inhibition was -6.02% [at 2.29 µM].

`C=CCOc1ccc(CNC(C)(C)CO)cc1OC` was tested. Which AC50 did it give?
Its AC50 is “inactive”.

With `c1ccc(SCCc2ccncc2)cc1` as the compound, how does the AC50 read?
Its AC50 is 447 nM (active) and 200 nM (active).

`CCNS(=O)(=O)c1ccc(NS(C)(=O)=O)cc1` was tested. Which AC50 did it give?
Its AC50 is “inactive”.

For `CCOC(=O)c1cc(-c2ccc(Cl)cc2)nc2c1c(C)nn2CCC#N`, which AC50 is on record?
The AC50 was 0.891 µM (active).

With `Cn1c(=O)c2c(nc(Cl)n2Cc2ccc(Cl)c(Cl)c2)n(C)c1=O` as the compound, how does the AC50 read?
Its AC50 is 12.6 µM (active).

With `COc1cc2nc(N(C)CCCNC(=O)[C@@H]3CCCO3)nc(N)c2cc1OC` as the compound, how does the AC50 read?
Its AC50 is “inactive”.

Which AC50 does the source give for `O=S(=O)(c1ccccc1)N1CCC2(CC1)CN(c1ncccn1)C2` here?
Its AC50 is “inactive”.

`CC(C)NC(=O)N1CC[C@@]2(CCCN(S(C)(=O)=O)C2)C1` was tested. Which AC50 did it give?
Its AC50 is “inactive”.

`COCC(=O)N1CCC2(CC1)CN(C(=O)Nc1ccc(OC)cc1)C2` was tested. Which AC50 did it give?
The AC50 was “inactive”.

How did the AC50 turn out when `CC(=O)NCCNc1cc(-c2ccccc2C)ncn1` was run?
The AC50 was 15.8 µM (active).

Which AC50 does the source give for `CN1CCC[C@@H]1CCO[C@](C)(c1ccccc1)c1ccc(Cl)cc1` here?
The AC50 was “inactive”.

For `C/C(Cl)=C/CSc1nnc2n(N)c(=O)c3ccccc3n12`, which AC50 is on record?
The AC50 was 11.2 µM (active).

Which AC50 does the source give for `Oc1ccccc1-c1cc(-c2ccccc2)no1` here?
Its AC50 is 1.26 µM (active).

For `CCCCCn1c(=O)c(C(=O)c2ccccc2)nc2ccccc21`, which AC50 is on record?
Its AC50 is 0.708 µM (active).

`COC(=O)/C=C/CSC1=N/C(=C/c2ccc(-n3cncn3)cc2)C(=O)N1` was tested. Which AC50 did it give?
Its AC50 is 1 µM (active).

With `COc1ccc(-c2cc(C(=O)O)c3c(C)nn(-c4ccccn4)c3n2)cc1` as the compound, how does the AC50 read?
The AC50 was “inactive”.

`Cc1csc(NC(=O)Cc2c[nH]c3ccccc23)n1` was tested. Which AC50 did it give?
Its AC50 is 11.2 µM (active).

With `Cc1ccc(N=Nc2c(O)c3ccccc3[nH]c2=O)c(S(=O)(=O)N(C)C)c1` as the compound, how does the activity, negative = inhibition read?
The activity, negative = inhibition was -14.6% [at 2.29 µM].

For `CCC(CC)C(=O)Nc1ccc(C)c(O)c1`, which AC50 is on record?
The AC50 was 12.6 µM (active).

How did the AC50 turn out when `C[n+]1cn(CC(O)COCc2ccccc2)c2ccccc21` (centres undefined) was run?
The AC50 was “inactive”.

Which AC50 does the source give for `Cc1nn(C(C)C(=O)Nc2sc3c(c2C#N)CCCC3)c(C)c1[N+](=O)[O-]` (centres undefined) here?
Its AC50 is 3.55 µM (active).

For `O=C(Oc1ccccc1)N1CCC2(CC1)CN(c1ccccn1)C2`, which AC50 is on record?
The AC50 was “inactive”.

With `CCOC(=O)Cc1cc(=O)n2[nH]c(C)c(-c3ccccc3)c2n1` as the compound, how does the AC50 read?
Its AC50 is 12.6 µM (active).

Which AC50 does the source give for `Cc1nn2c(NCC(C)C)c3c(nc2c1-c1ccccc1)CCC3` here?
The AC50 was 2.82 µM (active).

How did the AC50 turn out when `O=[N+]([O-])C1=CC=C2C(=NC3(CCCCC3)N2O)C1=NC1CCCCC1` was run?
The AC50 was 10 µM (active).

For `Oc1ccc(-c2nc(-c3ccc(F)cc3)c(-c3ccncc3)[nH]2)cc1`, which AC50 is on record?
Its AC50 is 15.8 µM (active).

How did the AC50 turn out when `COc1cnc(SCc2ccc(Cl)cc2)nc1Cl` was run?
The AC50 was 12.6 µM (active).
